Results: PubChem BioAssay (NCATS)
Inconclusive results are not listed. Calls of active or inactive are those of the source. The call rests on the fitted dose curve; in most records, active means well fitted curve in the direction sought with a large enough effect; inconclusive means small, poorly fitted or top-dose-only effect, or another doubt; inactive means no such curve, though single readings can be large; an effect the other way counts as inactive or inconclusive.

How the values were obtained:
[1] = NS1 protein of Zika virus - qHTS assay to identify small molecule inhibitors in human HEK 293 cells (AID 1347053);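 further: series mostly up to about 46 µM; plate controls were infected untreated cells for no effect and uninfected cells for full effect; nearly all actives have a fitted effect of over 55% in size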
Outline: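 Following 20 h seeding, HEK 293 cells took compound, then 1 h later ZIKV MR766 (MOI = 0.5). Incubation ran 24 h at 37 C before TR-FRET detection of NS1; a drop in signal indicates inhibition.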

[2] = qHTS of pediatric cancer cell lines to identify multiple opportunities for drug repurposing: Primary screen for TC32 cells (AID 1347089); further: on the % scale 0 is the no-effect control and ±100 the full control effect; nearly all actives have a fitted effect of over 60% in size
Outline: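 Measured quantity: luminescence from CellTiter-Glo, reflecting metabolically active TC32 cells following 48 h of compound. Curves came straight from multi-point titrations, with 8 or 11 points in primary and 11 in confirmatory screening.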

[3] = qHTS of pediatric cancer cell lines to identify multiple opportunities for drug repurposing: Primary screen for DAOY cells (AID 1347090);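 further: series mostly up to about 46 µM; plate controls were DMSO for no effect and bortezomib for full effect; nearly all actives have a fitted effect of over 55% in size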
Outline: (§1)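 Viability measured as metabolically active cells via CellTiter-Glo luminescence following 48 hours of compound exposure, 11-point dilutions in confirmatory testing. 500-1,000 cells/well plated 5 hours before dosing; controls were DMSO and 2.3 µM bortezomib.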

[4] = qHTS of pediatric cancer cell lines to identify multiple opportunities for drug repurposing: Primary screen for SJ-GBM2 cells (AID 1347091);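 further: plate controls were DMSO neutral control for no effect and bortezomib for full effect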
Outline: as §1

[5] = qHTS of pediatric cancer cell lines to identify multiple opportunities for drug repurposing: Primary screen for A673 cells (AID 1347092); further: on the % scale 0 is the no-effect control and ±100 the full control effect; nearly all actives have a fitted effect of over 45% in size
Outline: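 Cells are plated, rested 5 h, dosed by pintool, incubated 48 h, then lysed with CellTiter-Glo and read by luminescence. DMSO is the neutral control; bortezomib at 2.3 uM final is the positive control.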

[6] = qHTS of pediatric cancer cell lines to identify multiple opportunities for drug repurposing: Primary screen for SK-N-MC cells (AID 1347093);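 further: series mostly up to about 46 µM; plate controls were DMSO neutral control for no effect and bortezomib for full effect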
Outline: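 Metabolically active cells were quantified by ATP-dependent luminescence (CellTiter-Glo, 15 min at room temperature) following 48 h treatment. Cells had been plated at 500-1,000 per well and settled for 5 h beforehand.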

[7] = qHTS of pediatric cancer cell lines to identify multiple opportunities for drug repurposing: Primary screen for BT-37 cells (AID 1347094);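 further: series mostly up to about 57 µM; plate controls were DMSO for no effect and bortezomib for full effect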
Outline: (§2)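 ATP-based luminescence (CellTiter-Glo) quantifies viability after a 48-hour exposure. Compounds are dosed across 8 or 11 final concentrations; DMSO and 2.3 µM bortezomib serve as controls.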

[8] = qHTS of pediatric cancer cell lines to identify multiple opportunities for drug repurposing: Primary screen for NB-EBc1 cells (AID 1347095);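 further: plate controls were DMSO neutral control for no effect and bortezomib for full effect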
Outline: as §2

[9] = qHTS of pediatric cancer cell lines to identify multiple opportunities for drug repurposing: Primary screen for U-2 OS cells (AID 1347096);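 further: plate controls were DMSO wells for no effect and bortezomib positive control wells for full effect; nearly all actives have a fitted effect of over 50% in size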
Outline: (§3)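 Viability after 48 h compound treatment at 37C, 500-1,000 cells/well, read as ATP luminescence with CellTiter-Glo. Primary screens used 11-point (MIPE, 0.78 nM-46 µM) or 8-point (NPC, 0.59 nM-46 µM) final concentrations; follow-up screens used 11-point dilutions.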

[10] = qHTS of pediatric cancer cell lines to identify multiple opportunities for drug repurposing: Primary screen for Saos-2 cells (AID 1347097); further: on the % scale 0 is the no-effect control and ±100 the full control effect; nearly all actives have a fitted effect of over 40% in size
Outline: as §2

[11] = qHTS of pediatric cancer cell lines to identify multiple opportunities for drug repurposing: Primary screen for SK-N-SH cells (AID 1347098);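 further: DMSO served as neutral control and bortezomib at 2.3 µM as positive control; on the % scale 0 is the no-effect control and ±100 the full control effect; nearly all actives have a fitted effect of over 65% in size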
Outline: (§4)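 Cells (500-1,000/well) rested 5 h, then received compounds for 48 h; metabolically active cells were measured by CellTiter-Glo luminescence. Final concentrations spanned up to 46 µM (MIPE, 11-point) or 0.59 nM-46 µM (NPC, 8-point) in primary screens, 11-point in follow-ups.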

[12] = qHTS of pediatric cancer cell lines to identify multiple opportunities for drug repurposing: Primary screen for NB1643 cells (AID 1347099);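 further: plate controls were DMSO neutral control for no effect and bortezomib positive control for full effect; nearly all actives have a fitted effect of over 50% in size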
Outline: as §2

[13] = qHTS of pediatric cancer cell lines to identify multiple opportunities for drug repurposing: Primary screen for LAN-5 cells (AID 1347100);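 further: plate controls were DMSO neutral control for no effect and bortezomib positive control for full effect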
Outline: as §3

[14] = qHTS of pediatric cancer cell lines to identify multiple opportunities for drug repurposing: Primary screen for BT-12 cells (AID 1347101);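 further: plate controls were DMSO for no effect and bortezomib positive control for full effect; nearly all actives have a fitted effect of over 25% in size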
Outline: as §4

[15] = qHTS of pediatric cancer cell lines to identify multiple opportunities for drug repurposing: Primary screen for Rh18 cells (AID 1347102); further: on the % scale 0 is the no-effect control and ±100 the full control effect; nearly all actives have a fitted effect of over 65% in size
Outline: as §3

[16] = qHTS of pediatric cancer cell lines to identify multiple opportunities for drug repurposing: Primary screen for OHS-50 cells (AID 1347103);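 further: plate controls were DMSO neutral control for no effect and bortezomib positive control for full effect; nearly all actives have a fitted effect of over 40% in size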
Outline: as §4

CCCCCCCCCCCCCCCCO
inactive: Potency [1] | Potency [2] | Potency [3] | Potency [4] | Potency [5] | Potency [6] | Potency [7] | Potency [8] | Potency [9] | Potency [10] | Potency [11] | Potency [12] | Potency [13] | Potency [14] | Potency [15] | Potency [16]

O=C(O)Cc1csc(-c2ccc(Cl)cc2)n1
inactive: Potency [1] | Potency [2] | Potency [3] | Potency [4] | Potency [5] | Potency [6] | Potency [7] | Potency [8] | Potency [9] | Potency [10] | Potency [11] | Potency [12] | Potency [13] | Potency [14] | Potency [15] | Potency [16]

NS(=O)(=O)c1cc2c(cc1Cl)NC(CC1CCCC1)NS2(=O)=O (stereo not drawn)
inactive: Potency [1] | Potency [2] | Potency [3] | Potency [4] | Potency [5] | Potency [6] | Potency [7] | Potency [8] | Potency [9] | Potency [10] | Potency [11] | Potency [12] | Potency [13] | Potency [14] | Potency [15]

CCC(C(=O)OCCOCCN(CC)CC)c1ccccc1 (stereo not drawn)
inactive: Potency [1] | Potency [2] | Potency [3] | Potency [4] | Potency [5] | Potency [6] | Potency [7] | Potency [8] | Potency [9] | Potency [11] | Potency [12] | Potency [13] | Potency [14] | Potency [15] | Potency [16]

NC(=O)c1ccccc1O
inactive: Potency [1] | Potency [2] | Potency [3] | Potency [4] | Potency [5] | Potency [6] | Potency [7] | Potency [8] | Potency [9] | Potency [11] | Potency [12] | Potency [13] | Potency [14] | Potency [15] | Potency [16]

O=C(CCN1CCN2CCCC2C1)N1c2ccccc2Sc2ccc(Cl)cc21 (stereo not drawn)
inactive: Potency [1] | Potency [2] | Potency [3] | Potency [4] | Potency [5] | Potency [6] | Potency [7] | Potency [8] | Potency [9] | Potency [11] | Potency [12] | Potency [13] | Potency [14]

CCOC(=O)Nc1ccc2c(c1)N(C(=O)CCN1CCOCC1)c1ccccc1S2
inactive: Potency [1] | Potency [2] | Potency [3] | Potency [4] | Potency [5] | Potency [6] | Potency [7] | Potency [8] | Potency [9] | Potency [11] | Potency [12] | Potency [13] | Potency [14] | Potency [15] | Potency [16]

COc1ccccc1N1CCN(CCCCNC(=O)c2ccc(-c3ccc(C(C)=O)cc3)cc2)CC1
inactive: Potency [1] | Potency [2] | Potency [3] | Potency [4] | Potency [5] | Potency [6] | Potency [7] | Potency [8] | Potency [9] | Potency [10] | Potency [11] | Potency [12] | Potency [13] | Potency [14] | Potency [15] | Potency [16]

CN(C)CCN1C(=O)c2ccccc2N(C)c2ccccc21
inactive: Potency [1] | Potency [2] | Potency [3] | Potency [4] | Potency [5] | Potency [6] | Potency [7] | Potency [8] | Potency [9] | Potency [10] | Potency [11] | Potency [12] | Potency [13] | Potency [14] | Potency [15] | Potency [16]

CN1CCN(c2c(F)cc3c(=O)c(C(=O)O)cn4c3c2SCC4)CC1
inactive: Potency [1] | Potency [2] | Potency [3] | Potency [4] | Potency [5] | Potency [6] | Potency [7] | Potency [8] | Potency [9] | Potency [11] | Potency [12] | Potency [13] | Potency [14] | Potency [15] | Potency [16]

CN(C)CCOC(=O)C(c1ccccc1)C1(O)CCCC1 (stereo not drawn)
inactive: Potency [1] | Potency [2] | Potency [3] | Potency [4] | Potency [5] | Potency [6] | Potency [7] | Potency [8] | Potency [9] | Potency [10] | Potency [11] | Potency [12] | Potency [13] | Potency [14] | Potency [15] | Potency [16]

N=C(N)N1CCc2ccccc2C1
inactive: activity change, negative = inhibition [1] -16.4% [at 4.81 µM] | activity change, negative = cytotoxic [2] 1.67% [at 4.81 µM] | activity change, negative = cytotoxic [3] -21.6% [at 4.84 µM] | activity change, negative = cytotoxic [4] 1.07% [at 4.84 µM] | activity change, negative = cytotoxic [5] -18% [at 4.84 µM] | activity change, negative = cytotoxic [6] -27.9% [at 4.84 µM] | activity change, negative = cytotoxic [7] -4.38% [at 6.03 µM] | activity change, negative = cytotoxic [8] 5.74% [at 4.84 µM] | activity change, negative = cytotoxic [9] -4.95% [at 4.84 µM] | activity change, negative = cytotoxic [11] -21.9% [at 6 µM] | activity change, negative = cytotoxic [12] -5.24% [at 4.84 µM] | activity change, negative = cytotoxic [13] -2.04% [at 4.84 µM] | activity change, negative = cytotoxic [14] -5.09% [at 6.03 µM] | activity change, negative = cytotoxic [15] 1.68% [at 4.84 µM]

CCOc1ccc(NC(C)=O)cc1
inactive: Potency [1] | Potency [2] | Potency [3] | Potency [4] | Potency [5] | Potency [6] | Potency [7] | Potency [8] | Potency [9] | Potency [11] | Potency [12] | Potency [13] | Potency [14] | Potency [15] | Potency [16]

CN(C)CCOC(c1ccc(Cl)cc1)c1ccccn1 (stereo not drawn)
inactive: Potency [1] | Potency [2] | Potency [3] | Potency [4] | Potency [5] | Potency [6] | Potency [7] | Potency [8] | Potency [9] | Potency [10] | Potency [11] | Potency [12] | Potency [13] | Potency [14] | Potency [15] | Potency [16]

CCCCN1C[C@H](O)[C@@H](O)[C@H](O)[C@H]1CO
inactive: Potency [1] | Potency [2] | Potency [3] | Potency [4] | Potency [5] | Potency [6] | Potency [7] | Potency [8] | Potency [9] | Potency [11] | Potency [12] | Potency [13] | Potency [14] | Potency [15] | Potency [16]
